The values below come from PubChem BioAssay (NCI).

About 83,000 compounds went through this panel and 20% of them were active in at least one assay; those are over-represented in the sample as a whole.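 Plates (96-well) were seeded with cells, treated with compound at one concentration, and incubated for 48 hours before percent growth was determined.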 Values without a mark were called inactive. Active and inactive are the calls of the source. The calls were made as follows: active = growth percent below 10; inactive = the rest.

Test systems include SK-MEL-2 melanoma; EKVX NSCLC; SN12C renal; UO-31 renal; TK-10 renal; ACHN renal; CAKI-1 renal; A498 renal; CCRF-CEM leukemia; MOLT-4 leukemia.
Holding throughout (assay): NCI-60 one-dose screen, 48 h (100 = growth as untreated, 0 = no growth, -100 = all killed)
Conditions in all cases: 10 µM unless noted

Consider `COc1cc(C2=NOC(c3cc(OC)c(OC)c(OC)c3)C2)ccc1OCCCCOc1cc2c(cc1OC)C(=O)N1CCC[C@H]1C=N2` (stereo not given in full), for which the growth in the assay with SK-MEL-2 melanoma was 1.46% (active); with EKVX NSCLC, -39.6% (active); in the assay on SN12C renal, 6.18% (active); with UO-31 renal, 7.06% (active); with TK-10 renal it was -22.4% (active); with ACHN renal it was 5.06% (active). Further, the growth was 5.08% (active) in the assay on CAKI-1 renal, -58.7% (active) in the assay on A498 renal, -37.5% (active) in the assay with CCRF-CEM leukemia and 2.1% (active) in the assay with MOLT-4 leukemia.
In the case of `COc1cc(/C=C2\C(=O)Nc3ccc(N(C)C)cc32)cc(OC)c1OC`, the growth with SK-MEL-2 melanoma was 61.2%; in the assay with EKVX NSCLC, 34.4%; in the assay with SN12C renal, 25.2%; in the assay on UO-31 renal, 35.2%; in the assay with TK-10 renal, 42.3%; with ACHN renal, 41.6%. The growth is 22.2% in the assay with CAKI-1 renal, -18.2% (active) with A498 renal, 21.9% in the assay on CCRF-CEM leukemia and 36.2% in the assay with MOLT-4 leukemia.
For `O=C(OCc1ccc2c(Cl)cc(Cl)c(O)c2n1)c1cc2ccccc2[nH]1`, the growth with SK-MEL-2 melanoma was -54.6% (active); with EKVX NSCLC it was -71.9% (active); in the assay on SN12C renal, -60.6% (active); in the assay with UO-31 renal it was -100% (active); in the assay on TK-10 renal it was -94.1% (active); with ACHN renal it was -96.7% (active). Moreover, the growth is -98% (active) with CAKI-1 renal, -78.4% (active) with A498 renal, 0% (active) with CCRF-CEM leukemia and -8.99% (active) in the assay on MOLT-4 leukemia.
In the case of `C#CC[C@@H]1C[C@]2(C)[C@H]3CC[C@@H]4[C@H]5C(C(=C)C)CC[C@]5(C(=O)NCCCCN)CC[C@@]4(C)[C@]3(C)CC[C@H]2C(C)(C)[C@H]1OC(C)=O` (stereo not given in full), the growth is 61% with SK-MEL-2 melanoma; 90.1% in the assay with EKVX NSCLC; -82.9% (active) in the assay with SN12C renal; -97.1% (active) in the assay with UO-31 renal; -92.9% (active) in the assay on TK-10 renal; -98.3% (active) with ACHN renal. Moreover, the growth was -98.8% (active) with CAKI-1 renal, 108% in the assay with A498 renal, -11% (active) with CCRF-CEM leukemia and -21.3% (active) in the assay with MOLT-4 leukemia.
With `COc1c(-c2cc(-c3ccc(C)o3)[nH]c(=O)n2)c(O)cc2occc12`, the growth is 69.6% in the assay with SK-MEL-2 melanoma; 69.8% in the assay with EKVX NSCLC; 63.6% in the assay with SN12C renal; 71.5% with UO-31 renal; 104% with TK-10 renal; 89.9% in the assay on ACHN renal. Moreover, the growth was 63.8% in the assay on CAKI-1 renal, 54.1% in the assay with A498 renal, 77.8% in the assay with CCRF-CEM leukemia and 41.1% with MOLT-4 leukemia.
With `CCN(CC)CCNc1c(C)cc(CO)c(Cl)c1C`, the growth is 112% with SK-MEL-2 melanoma; 110% in the assay on EKVX NSCLC; 97.7% with SN12C renal; 111% with UO-31 renal; 106% with TK-10 renal; 106% in the assay with ACHN renal. Besides, the growth in the assay with CAKI-1 renal is 104%; with A498 renal it was 89%; in the assay on CCRF-CEM leukemia, 101%; in the assay with MOLT-4 leukemia, 93%.
In the case of `CCCNC(=S)N/N=C(\C)c1ccccn1`, the growth is 69.8% with SK-MEL-2 melanoma; 12.1% in the assay with EKVX NSCLC; 31.6% in the assay on SN12C renal; -0.774% (active) in the assay on UO-31 renal; 47.4% with TK-10 renal; 10.8% in the assay with ACHN renal. Also, the growth was 6.68% (active) in the assay with CAKI-1 renal, 30.8% with A498 renal, 15.9% in the assay with CCRF-CEM leukemia and 6.93% (active) in the assay with MOLT-4 leukemia.
Consider `CN1CCN(Cc2ccc(NC(=O)c3cncc(C#Cc4ncc5ccccn45)c3)cc2C(F)(F)F)CC1`, for which the growth with SK-MEL-2 melanoma is -8.17% (active); in the assay on EKVX NSCLC, 43.9%; in the assay on SN12C renal, 24%; in the assay with UO-31 renal it was 5.98% (active); with TK-10 renal, 53.4%; with ACHN renal, 13.1%. The growth with CAKI-1 renal was 1.78% (active); in the assay with A498 renal, 11.4%; in the assay on CCRF-CEM leukemia, 8.69% (active); in the assay with MOLT-4 leukemia it was 17.8%.
As to `O=[N+]([O-])c1ccccc1CN1CCCCC1`, the growth with SK-MEL-2 melanoma is 100%; in the assay on EKVX NSCLC it was 86.8%; in the assay with SN12C renal, 105%; with UO-31 renal, 89.4%; with TK-10 renal, 121%; in the assay with ACHN renal it was 113%. In addition, the growth with CAKI-1 renal is 108%; in the assay with A498 renal, 99.5%; with CCRF-CEM leukemia it was 85.4%; with MOLT-4 leukemia, 115%.
Take `O=C(/C=C/c1cccc([N+](=O)[O-])c1)c1ccc(Nc2nc(N3CCCCC3)nc(N3CCCCC3)n2)cc1`: the growth in the assay with SK-MEL-2 melanoma was 105%; in the assay with EKVX NSCLC it was 92.3%; in the assay on SN12C renal it was 96.3%; in the assay on UO-31 renal it was 75.1%; in the assay on TK-10 renal, 108%; with ACHN renal, 102%. Further, the growth in the assay on CAKI-1 renal is 89.6%; in the assay on A498 renal it was 80.9%; in the assay with CCRF-CEM leukemia, 104%; in the assay on MOLT-4 leukemia it was 93.4%.
For `CC(CN1CCN(C)CC1)CN1c2ccccc2Sc2ccc(C(F)(F)F)cc21` (stereo not given), the growth was 70% in the assay on SK-MEL-2 melanoma; 70.4% in the assay on EKVX NSCLC; 47.2% with SN12C renal; 39.2% in the assay with UO-31 renal; 21% with TK-10 renal; 38.1% with ACHN renal. Further, the growth in the assay on CAKI-1 renal is 37.3%; in the assay with A498 renal, 60.3%; with CCRF-CEM leukemia it was 25.2%; with MOLT-4 leukemia, 15.9%.
For the molecule `O=C(Nc1cccc(Cl)c1)Nc1cc(C(F)(F)F)ccc1Cl`, the growth with SK-MEL-2 melanoma was 4.93% (active); in the assay with EKVX NSCLC, 16%; in the assay with SN12C renal, -24.4% (active); in the assay with UO-31 renal, 10.7%; with TK-10 renal, 16.9%; with ACHN renal it was 2.64% (active). Further, the growth with CAKI-1 renal is 9.58% (active); in the assay on A498 renal it was 61.7%; in the assay on CCRF-CEM leukemia, 17%; with MOLT-4 leukemia, 10.1%.
On to `CCOC(=O)c1ccc(N(CCC(=O)O)C(C)=O)cc1`, for which the growth is 105% in the assay with SK-MEL-2 melanoma; 130% in the assay on EKVX NSCLC; 107% with SN12C renal; 79% with UO-31 renal; 105% in the assay with TK-10 renal; 112% in the assay with ACHN renal. The growth was 101% in the assay with CAKI-1 renal, 104% in the assay with A498 renal, 98.3% in the assay with CCRF-CEM leukemia and 104% in the assay on MOLT-4 leukemia.
